Results published in PubChem BioAssay (NCI).
Compounds without any hit were thinned out: in the full panel of roughly 79,000, 15% have a hit. A number with no mark means an inactive call. The source made the active and inactive calls. No stated cut-off is given here; in the data, active means growth inhibition above about 70%; inactive means the rest.

Columns and labels:
[1] = NCI Yeast Anticancer Drug Screen. Data for the rad50 strain (AID 155);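 further: 0% = growth of vehicle-only cultures of the same strain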; conditions: S. cerevisiae rad50 strain growth inhibition; at 50.0 µM; active compounds read high
Method in brief: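 DNA repair mutant yeast, compound exposure, growth read-out; inhibition is taken relative to vehicle.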

[2] = NCI Yeast Anticancer Drug Screen. Data for the mec2-1 strain (AID 157); conditions: S. cerevisiae mec2-1 strain, at 50.0 µM, active compounds read high
Method in brief: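 Compounds were applied to mec2-1 yeast cells. Their growth was then compared with that of vehicle-treated cultures to give growth inhibition.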

[3] = NCI Yeast Anticancer Drug Screen. Data for the sgs1 mgt1 strain (AID 161);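 further: 0% = growth of cultures given vehicle only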; conditions: S. cerevisiae sgs1 mgt1 strain, at 50.0 µM, active compounds read high
Method in brief: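 Percent growth inhibition was derived by comparing compound-exposed mutant yeast with vehicle-exposed cultures. The strain carries alterations in DNA damage repair.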

[4] = NCI Yeast Anticancer Drug Screen. Data for the cln2 rad14 strain (AID 165);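 further: 0% = growth equal to vehicle treated cultures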; conditions: S. cerevisiae cln2 rad14 strain, at 50.0 µM, active compounds read high
Method in brief: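 Strain: cln2 rad14 yeast, altered in cell cycle control and DNA damage repair. Read-out: growth inhibition vs vehicle.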

[5] = NCI Yeast Anticancer Drug Screen. Data for the bub3 strain (AID 167); conditions: S. cerevisiae bub3 mutant strain, at 50.0 µM, active compounds read high
Method in brief: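 In this screen, a yeast mutant lacking normal mitotic checkpoint function is challenged with compound. Relative growth versus vehicle gives the inhibition value.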

[6] = NCI Yeast Anticancer Drug Screen. Data for the mlh1 rad18 strain (AID 175); conditions: S. cerevisiae mlh1 rad18 strain growth inhibition; at 50.0 µM; active compounds read high
Method in brief: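 A repair-deficient yeast strain is exposed to test compound, and growth is scored relative to vehicle-treated controls.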

Compound	growth inhibition [1]	growth inhibition [2] [%]	growth inhibition [3]	growth inhibition [4] [%]	growth inhibition [5] [%]	growth inhibition [6]
COC(=O)/C(C#N)=C(/NCc1ccccc1)Nc1ccccc1	20.8%	-13.1	-8.2%	11.4	43.6	21.4%
CCOC(=O)C1(C(=O)OCC)CC(CCC#N)(CCC#N)C(=O)C(CCC#N)(CCC#N)C1	-2.15%	-5.5	1.55%	-3.1	-11.4	-26.8%
[O-][N+](O)=C1c2ccccc2-c2ccccc21	7.4%	2.95	0.65%	-21.4	3.75	11.1%
C=CC(C/C(C)=N/Nc1ccc([N+](=O)[O-])cc1[N+](=O)[O-])c1ccccc1 (stereo unspecified)	-17.7%	-4.85	-17.6%	-54.4	-19.6	-8%
CSC(N)=NC1CCCCC1	-7.35%	0.1	-6.05%	-30.4	35.9	6.15%
CNC(=O)OCc1c(COC(=O)NC)c(-c2cccs2)n2c1CCC2	42%	39.5	23.1%	30.8	27.1	40.7%
C=CNC(=O)NC(=O)CSc1nnc(-c2ccccc2NC(=O)C(F)(F)F)c(=O)[nH]1	5.7%	-4.95	-4%	14.9	30.9	5.4%
Cc1nc2ccccc2nc1CCO	-12.7%	-0.15	-3.85%	-24.2	-24.8	-8.8%
C/C(=N/Nc1ccc([N+](=O)[O-])cc1[N+](=O)[O-])C(CC(C(=O)Nc1ccccc1C)/C(C)=N\Nc1ccc([N+](=O)[O-])cc1[N+](=O)[O-])C(=O)Nc1ccccc1C (stereo unspecified)	18.4%	25.9	4.9%	10.3	8.75	43.6%
COc1ccccc1C(O)(c1ccccc1OC)C1(O)CCN(C)CC1	-10.8%	-10.9	-4.8%	-4.45	-5.3	-10.4%
O=CC12c3ccccc3C(c3ccccc31)C1C(=O)NC(=O)C12 (stereo unspecified)	1.65%	-1.05	7.6%	31.1	-18.3	6.65%
N#Cc1ccccc1CC(O)(c1ccccc1)c1ccccc1	36.5%	-5.85	-7.75%	13.7	-10.2	9.8%
O=C1C(=Nc2ccc(Cl)nc2)CC(c2ccccc2)N1c1ccc(Cl)nc1 (stereo unspecified)	7.9%	9.25	16.1%	22.4	3	-4%
CN(CO)N=Nc1ccc(C(F)(F)F)cc1	-6.05%	-0.65	-10%	-14.2	13.2	19.8%
c1ccc2c(c1)SCCCSCCSCCCS2	-15.2%	-0.65	8.1%	5.05	20.6	2.6%
CC(=O)Nc1ccc2ccccc2c1SC1CC(=O)N(c2ccccc2)C1=O (stereo unspecified)	-24.1%	-3	-26.2%	-23.4	-15.8	-20.6%
COc1ccc(C23CCCC(=O)C2C2C(=O)CCCC23c2ccc(OC)cc2)cc1 (stereo unspecified)	47.4%	-0.85	4.4%	10.6	5.25	13.1%
CCOC(=O)C(=O)N1Cc2cc3c(cc2C2CC(O)C(O)CC21)OCO3 (stereo unspecified)	-8.2%	-3.9	-1.1%	6.05	2.85	5.85%
C1=NCCCCCCCN=Cc2ccccc2NCCNc2ccccc21	29.1%	23.8	20.4%	32.4	38.3	44.6%
Cc1cc(Cl)ccc1NC(=O)C(=O)C(C(=O)c1ccccc1)C1OC(=O)c2ccccc21 (stereo unspecified)	20.9%	-7.45	14.2%	14.6	-3.25	-9.75%
O=C1N(Cl)C2C(N1Cl)N(Cl)C(=O)N2Cl (stereo unspecified)	5.35%	-9.55	-18.4%	-2.9	2.95	-12.6%

Compound	growth inhibition [1]	growth inhibition [2] [%]	growth inhibition [3]	growth inhibition [4] [%]	growth inhibition [5] [%]	growth inhibition [6]
CN(C)CCCNC(=S)S	-17%	-28.6	5.25%	11.2	-22.1	-4.35%
Cc1cccc(O)c1	-11.7%	-9.8	-42%	-16.4	-4.65	-39.2%
O=C(O)c1ccc([N+](=O)[O-])cc1N(c1ccccc1)c1ccccc1	27.6%	29.9	40.1%	22.2	29.3	54%
CCS(=O)(=O)N(CC(=O)O)Cc1ccccc1	-4.95%	7.3	-13.4%	0.95	6.8	0.65%
Br/C(=N\Nc1nn[nH]n1)c1ccncc1	-15.1%	1.75	-26.1%	-22	-21.8	-28.9%
Clc1ccc(Cl)nc1	-8.25%	-8.25	-8.2%	-13.7	2.75	5.45%
COC(=O)/C=C/c1ccc([N+](=O)[O-])cc1	-6.3%	-2.5	20.9%	-24	8.15	-18.2%
CC(=O)c1cccc(C(C)=O)c1N=Cc1ccc(Cl)cc1	-30.3%	-27.9	-26.4%	-11.8	-18.1	-18.9%
O=c1[nH][nH]c(=O)c2nc3c(nc12)c1nc2c(=O)[nH][nH]c(=O)c2nc1c1nc2c(=O)[nH][nH]c(=O)c2nc31	-1.6%	21.4	21.1%	-2.55	-11.1	8.2%
O=[N+]([O-])c1ccc(-n2cnc3c(Cl)ncnc32)cc1	1.2%	35.9	14.6%	-0.55	28.4	0.6%
O=C(Nc1cc2cc([N+](=O)[O-])ccc2oc1=O)c1cccs1	-12.2%	-30.7	-6.8%	4.85	-40.2	-15.6%
CC(C)(C)c1ccc(SC(=O)Nc2cccc(Cl)c2Cl)cc1	8.35%	14.3	18.1%	13.8	24.4	20.9%
CN(CCO)CCC1COc2ccccc2O1 (stereo unspecified)	2.1%	-29.6	0.25%	12.1	-1.05	1.25%
CC(C)(C)c1ccc(SC(=O)NCCCl)cc1	-1.55%	23.9	14.2%	-31.1	-5.4	-11.2%
CCc1cccc(C(C)C)c1NC(=O)C(=O)C(Cc1nc2ccccc2[nH]c1=O)C(=O)OC (stereo unspecified)	37.8%	8.6	3.85%	-57.9	2.4	15.4%
O=C1c2c(/C=C/c3ccc(Cl)c(Cl)c3)nc3ccccc3c2C(=O)N1CCN1CCCCC1	89.3% (active)	50.6	83.2% (active)	17.9	18.4	79.3% (active)
CC1=CC(C)(C)N=C2SC(c3ccc(Cl)cc3)=NN12	15.8%	7.25	13.2%	-5.8	13.2	10.6%
O=CNC(Cc1cnc[nH]1)C(=O)O (stereo unspecified)	-14.4%	-16.9	-48.1%	-68.2	-25.5	-30.2%
Clc1ccccc1CSc1cnnc(Cl)c1SCc1ccccc1Cl	28.6%	12.2	31.6%	39.6	5.2	21.9%
O=C(Nc1ccccc1CC(O)c1ccc2c(c1)OCO2)c1ccccc1 (stereo unspecified)	19.1%	-8.1	3.65%	-22.8	11.6	13.8%
